Here are results for seven molecules from PubChem BioAssay (NCI).

Compounds without any hit were thinned out: in the full panel of roughly 79,000, 15% have a hit. A number with no mark means an inactive call. Activity calls are given as the source filed them. Rule as the data show it: active = growth inhibition above about 70%; inactive = the rest. Where a SMILES comes first, the peptide text is derived from it. The star is where a group is joined. Trt = c1ccc(C(c2ccccc2)(c2ccccc2)*)cc1; Cbz = O=C(OCc1ccccc1)*

The nature of experiment [1]: NCI Yeast Anticancer Drug Screen. Data for the rad50 strain (AID 155).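 Also: 0% = growth of vehicle-only cultures of the same strain.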 Particulars: S. cerevisiae rad50 strain growth inhibition, hits give high values. The method in brief: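 Inhibition values express reduced yeast growth in compound-treated cultures relative to vehicle-treated controls.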
Experiment [2] in a line: NCI Yeast Anticancer Drug Screen. Data for the mec2-1 strain (AID 157). The settings on record: S. cerevisiae mec2-1 strain, hits give high values. In outline:
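Each compound was tested on mec2-1 yeast, a strain altered in DNA damage repair or cell cycle control. Growth inhibition is reported relative to vehicle.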

The nature of experiment [3]: NCI Yeast Anticancer Drug Screen. Data for the sgs1 mgt1 strain (AID 161).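 Also: 0% = growth of cultures given vehicle only.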 The settings on record: S. cerevisiae sgs1 mgt1 strain, hits give high values. In outline: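 Inhibition of yeast growth, normalised to vehicle-treated controls, is reported for a strain bearing genetic alterations in DNA damage repair.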
Experiment [4] in a line: NCI Yeast Anticancer Drug Screen. Data for the cln2 rad14 strain (AID 165).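 Also: 0% = growth equal to vehicle treated cultures.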 The settings on record: S. cerevisiae cln2 rad14 strain, hits give high values. In outline:
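Test compounds were added to cln2 rad14 yeast cultures; inhibition of growth was then determined by comparison with vehicle treatment.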

Experiment [5] can be described thus: NCI Yeast Anticancer Drug Screen. Data for the bub3 strain (AID 167). The settings on record: S. cerevisiae bub3 mutant strain, hits give high values. The method in brief:
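Steps: expose the mutant yeast strain to compound; grow alongside vehicle-treated cultures; measure growth; express inhibition against the vehicle cultures.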

A short description of experiment [6]: NCI Yeast Anticancer Drug Screen. Data for the mlh1 rad18 strain (AID 175). The settings on record: S. cerevisiae mlh1 rad18 strain growth inhibition, hits give high values. The method in brief: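 Inhibition values reflect reduced growth of mutant yeast versus vehicle-treated controls following compound exposure; the mutations affect DNA damage repair.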
Setting [7] is: at 5.0 µM (retest, dose inferred, filed as 0.5).
[8] abbreviates: at 50.0 µM (retest, dose inferred, filed as 5.0).

Consider `COC(=O)C(CSC(c1ccccc1)(c1ccccc1)c1ccccc1)NC(=O)C(CC(N)=O)NC(=O)OCc1ccccc1` (stereo not drawn) (Cbz-Asn-Cys(Trt)-OMe; configuration not given here), for which the growth inhibition in experiment [1] (setting [7]) was 32%; in experiment [1] (setting [8]) it was 84% (active); in experiment [1] (at 50.0 µM), 73.5% (active); in experiment [2] (setting [7]), 13%; in experiment [2] (setting [8]) it was 89% (active); in experiment [2] (at 50.0 µM), 68.2%. Moreover, the growth inhibition is 17% in experiment [3] (setting [7]); 94% (active) in experiment [3] (setting [8]); 72.5% (active) in experiment [3] (at 50.0 µM); 27% in experiment [4] (setting [7]); 94% (active) in experiment [4] (setting [8]); 72% (active) in experiment [4] (at 50.0 µM). Besides, the growth inhibition is 15% in experiment [5] (setting [7]); 94% (active) in experiment [5] (setting [8]); 68.8% in experiment [5] (at 50.0 µM); 27% in experiment [6] (setting [7]); 88% (active) in experiment [6] (setting [8]); 68.9% in experiment [6] (at 50.0 µM).
Consider `O=[N+]([O-])c1ccc(Oc2c(Cl)cccc2Cl)cc1`, for which the growth inhibition in experiment [1] (setting [7]) is -7%; in experiment [1] (setting [8]) it was 9%; in experiment [1] (at 50.0 µM), -12.9%; in experiment [2] (setting [7]), -13%; in experiment [2] (setting [8]), -5%; in experiment [2] (at 50.0 µM), -11.7%. Further, the growth inhibition was -6% in experiment [3] (setting [7]); -33% in experiment [3] (setting [8]); 5.4% in experiment [3] (at 50.0 µM); -9% in experiment [4] (setting [7]); -1% in experiment [4] (setting [8]); -44.1% in experiment [4] (at 50.0 µM). Besides, the growth inhibition in experiment [5] (setting [7]) is 14%; in experiment [5] (setting [8]), 19%; in experiment [5] (at 50.0 µM), 75.5% (active); in experiment [6] (setting [7]), -12%; in experiment [6] (setting [8]), 13%; in experiment [6] (at 50.0 µM), 14.8%.
Turning to `O=C(/C=C/c1ccccc1)C1(c2ccccc2)CC1`, the growth inhibition in experiment [1] (setting [7]) is -125%; in experiment [1] (setting [8]), -56%; in experiment [1] (at 50.0 µM), 79.8% (active); in experiment [2] (setting [7]) it was -51%; in experiment [2] (setting [8]) it was -42%; in experiment [2] (at 50.0 µM), 60.9%. The growth inhibition in experiment [3] (setting [7]) is -53%; in experiment [3] (setting [8]) it was -2%; in experiment [3] (at 50.0 µM) it was 68.9%; in experiment [4] (setting [7]) it was -55%; in experiment [4] (setting [8]) it was -34%; in experiment [4] (at 50.0 µM) it was -21.4%. In addition, the growth inhibition in experiment [5] (setting [7]) was -58%; in experiment [5] (setting [8]), 39%; in experiment [5] (at 50.0 µM), 44.5%; in experiment [6] (setting [7]), -115%; in experiment [6] (setting [8]) it was -93%; in experiment [6] (at 50.0 µM) it was 66.5%.
For the molecule `Cc1cccc(C)c1N1C(=O)C2Nc3ccccc3SC2C1=O` (stereo unspecified), the growth inhibition in experiment [1] (setting [7]) is 7%; in experiment [1] (setting [8]), 93% (active); in experiment [1] (at 50.0 µM), 98.5% (active); in experiment [2] (setting [7]), -1%; in experiment [2] (setting [8]), 94% (active); in experiment [2] (at 50.0 µM) it was 98.7% (active). Also, the growth inhibition is 3% in experiment [3] (setting [7]); 96% (active) in experiment [3] (setting [8]); 98.4% (active) in experiment [3] (at 50.0 µM); 2% in experiment [4] (setting [7]); 90% (active) in experiment [4] (setting [8]); 95.8% (active) in experiment [4] (at 50.0 µM). The growth inhibition in experiment [5] (setting [7]) was 1%; in experiment [5] (setting [8]), 94% (active); in experiment [5] (at 50.0 µM) it was 98.3% (active); in experiment [6] (setting [7]), 11%; in experiment [6] (setting [8]), 95% (active); in experiment [6] (at 50.0 µM) it was 98.5% (active).
For `Cc1ccccc1[P+](C)(c1ccccc1C)c1ccccc1C`, the growth inhibition in experiment [1] (setting [7]) is 56%; in experiment [1] (setting [8]), 85% (active); in experiment [1] (at 50.0 µM) it was 81% (active); in experiment [2] (setting [7]), 18%; in experiment [2] (setting [8]), 78% (active); in experiment [2] (at 50.0 µM), 69.7%. Moreover, the growth inhibition in experiment [3] (setting [7]) was 31%; in experiment [3] (setting [8]), 89% (active); in experiment [3] (at 50.0 µM) it was 82.2% (active); in experiment [4] (setting [7]) it was 2%; in experiment [4] (setting [8]), 48%; in experiment [4] (at 50.0 µM) it was 29.1%. Also, the growth inhibition in experiment [5] (setting [7]) is 27%; in experiment [5] (setting [8]) it was 85% (active); in experiment [5] (at 50.0 µM), 82.8% (active); in experiment [6] (setting [7]), 34%; in experiment [6] (setting [8]) it was 84% (active); in experiment [6] (at 50.0 µM), 71.8% (active).
As to `FC(F)(F)c1[nH]nc(-c2cc3ccccc3o2)c1N=NN1CCOCC1`, the growth inhibition is 99% (active) in experiment [1] (setting [7]); 99% (active) in experiment [1] (setting [8]); 99.2% (active) in experiment [1] (at 50.0 µM); 100% (active) in experiment [2] (setting [7]); 99% (active) in experiment [2] (setting [8]); 99.5% (active) in experiment [2] (at 50.0 µM). For the same molecule, the growth inhibition in experiment [3] (setting [7]) was 100% (active); in experiment [3] (setting [8]), 99% (active); in experiment [3] (at 50.0 µM) it was 99.5% (active); in experiment [4] (setting [7]), 99% (active); in experiment [4] (setting [8]), 99% (active); in experiment [4] (at 50.0 µM), 99.6% (active). The growth inhibition in experiment [5] (setting [7]) is 100% (active); in experiment [5] (setting [8]), 99% (active); in experiment [5] (at 50.0 µM) it was 99.5% (active); in experiment [6] (setting [7]), 100% (active); in experiment [6] (setting [8]) it was 99% (active); in experiment [6] (at 50.0 µM) it was 99.5% (active).
For the molecule `CSc1ncccc1C(=O)[O][Sn]([c]1ccccc1)([c]1ccccc1)[c]1ccccc1`, the growth inhibition was 100% (active) in experiment [1] (setting [7]); 99% (active) in experiment [1] (setting [8]); 97.3% (active) in experiment [1] (at 50.0 µM); 100% (active) in experiment [2] (setting [7]); 99% (active) in experiment [2] (setting [8]); 97.9% (active) in experiment [2] (at 50.0 µM). In addition, the growth inhibition in experiment [3] (setting [7]) is 100% (active); in experiment [3] (setting [8]), 99% (active); in experiment [3] (at 50.0 µM) it was 97.7% (active); in experiment [4] (setting [7]), 99% (active); in experiment [4] (setting [8]), 99% (active); in experiment [4] (at 50.0 µM), 86.7% (active). The growth inhibition in experiment [5] (setting [7]) was 99% (active); in experiment [5] (setting [8]), 99% (active); in experiment [5] (at 50.0 µM), 97.5% (active); in experiment [6] (setting [7]) it was 99% (active); in experiment [6] (setting [8]), 99% (active); in experiment [6] (at 50.0 µM), 96.8% (active).
